Among the data in the supplement of paper PMC10127200 are Euclidean distance values, retold here.

SMILES strings stand for the structures. Where a name gives a salt, the structure may show the parent alone.

The subject of the first test is HEPG2. Kind of test: Euclidean distance of Cell Painting phenotypic profile (signed KS, 77 features) to DMSO centroid (dimensionless distance); 5 or 10 uM (library dependent); higher = stronger phenotypic change vs DMSO (phenoactivity). The settings on record: 48 h. An outline of the steps:
(§1)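 Phenoactivity is defined as the Euclidean distance from a compound profile to the median vehicle profile. Each profile comprised 77 Harmony features, scored as signed Kolmogorov-Smirnov statistics versus same-plate vehicle wells, then plate-position corrected, correlation-weighted and replicate-averaged at the top dose. Five cancer lines and one healthy fibroblast line were exposed to library compounds for 48 h at 10 or 5 uM (0.1% DMSO final).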
`S=C(NCc1ccc2c(c1)OCO2)N1CCN(c2ncnc3c2oc2ccccc23)CC1` [Amuvatinib (MP-470)] yielded an Euclidean distance of 2.14.
`C=C1CC[C@@H]2[C@](C)(CO)[C@H](O)CC[C@@]2(C)[C@H]1C/C=C1\C=COC1=O` [Dehydroandrographolide] came in with an Euclidean distance of 0.517.
In turn, `C=CCN1CCCC1CNC(=O)c1cc2nn[nH]c2cc1OC` (stereo not drawn) [Alizapride HCl] showed an Euclidean distance of 1.28.
`CC[C@H](Nc1ncnc2[nH]cnc12)c1nc2cccc(F)c2c(=O)n1-c1ccccc1` [CAL-101 (Idelalisib. GS-1101)] showed an Euclidean distance of 0.747.
For the compound `CO/N=C(\C(=O)N[C@@H]1C(=O)N2C(C(=O)O)=C(CSC(=O)c3ccco3)CS[C@H]12)c1csc(N)n1` [Ceftiofur], the Euclidean distance was 1.81.
On the same count and under the same terms, to `CC[C@H](C)C(=O)O[C@H]1C[C@@H](C)C=C2C=C[C@H](C)[C@H](CC[C@@H]3C[C@@H](O)CC(=O)O3)[C@H]21` [Lovastatin] belongs 2.11; to `Nc1c(CC(=O)O)cccc1C(=O)c1ccc(Br)cc1` [Bromfenac Sodium], 0.3; to `O=c1c(-n2ccnn2)c[nH]n1-c1cc(N2CCOCC2)ncn1` [Molidustat (BAY 85-3934)], 0.627.
On the same count and under the same terms, to `O=C(O)c1ccc(CN2CCC(CN[C@@H]3C[C@H]3c3ccccc3)CC2)cc1` belongs 1.11.
`CN(C)Cc1ccc(-c2nc3cccc4c3n2CCNC4=O)cc1` gave an Euclidean distance of 1.62.
For `Cc1c(S(=O)(=O)O)oc2c1C(=O)C(=O)c1c-2ccc2c1CCCC2(C)C` [Tanshinone IIA sulfonate (sodium)], the Euclidean distance is 0.728.
In turn, `NC(=S)N/N=C/c1ncccc1N` [Triapine] showed an Euclidean distance of 2.83.
The same measure, in the same setting: to `OCC(O)CN1CCN(c2ccccc2)CC1` (stereo not drawn) [Dropropizine] belongs 0.735; to `CN(C)CCOC(c1ccccc1)c1ccccc1.Cn1c(=O)c2[nH]c(Cl)nc2n(C)c1=O` [Dimenhydrinate], 0.581; to `CC(C)(S)[C@@H](N)C(=O)O` [Penicillamine], 1.02.
Still for that read-out and setting: to `CN1CCC(COc2cnc(-c3cccc(Cn4nc(-c5cccc(C#N)c5)ccc4=O)c3)nc2)CC1` belongs 1.76.
As for `C[C@@H](O)[C@H]1C(=O)N2C(C(=O)O)=C(SCCNC=N)C[C@H]12` [Imipenem], the Euclidean distance stood at 0.883.
Take `Oc1c2ccccc2c2c3c(cccc13)N=N2`: the Euclidean distance turned out to be 1.13.
In the case of `O=C(/C=C/C#Cc1cccc(NS(=O)(=O)c2ccccc2)c1)NO` [Oxamflatin], the Euclidean distance was 2.79.
The same measure, in the same setting: the figure for `CC(C)(CO)c1cc2cc(NC(=O)C3(c4ccc5c(c4)OC(F)(F)O5)CC3)c(F)cc2n1C[C@@H](O)CO` is 0.904; for `CCOc1nc2cccc(C(=O)O)c2n1Cc1ccc(-c2ccccc2-c2noc(=O)[nH]2)cc1` [Azilsartan] it is 0.88; for `N#Cc1ccc(C2CCCc3cncn32)cc1` (stereo not drawn) [Fadrozole] it is 0.631.
Same read-out and setting: to `O=c1cc(-c2ccc(O)cc2)oc2cc(O)cc(O)c12` [Apigenin] belongs 1.73; to `O=C1c2c(O)ccc(O)c2C(=O)c2c(NCCNCCO)ccc(NCCNCCO)c21` [Mitoxantrone HCl], 4.05; to `CCCCOc1ccc(C(=O)CCN2CCCCC2)cc1` [Dyclonine HCl], 1.96.
The same measure, in the same setting: the figure for `O=C(O)/C=C/c1ccc(O)c(O)c1` [Caffeic Acid] is 0.639; for `Cn1c([N+](=O)[O-])cnc1COC(N)=O` [Ronidazole] it is 0.646.
The compound `CC(NCCC(c1ccccc1)c1ccccc1)c1ccccc1` (stereo not drawn) [Fendiline hydrochloride] yielded an Euclidean distance of 2.42.
The compound `CCn1c(=O)c2c(nc(/C=C/c3ccc(OC)c(OC)c3)n2C)n(CC)c1=O` [Istradefylline] registered an Euclidean distance of 0.77.
Take `C[C@H](NC(=O)Cc1cc(F)cc(F)c1)C(=O)N[C@H](C(=O)OC(C)(C)C)c1ccccc1`: the Euclidean distance is 1.57.
In turn, `CCOC(=O)[C@H](CCc1ccccc1)N[C@@H](C)C(=O)N1C(=O)N(C)C[C@H]1C(=O)O` [Imidapril HCl] registered an Euclidean distance of 1.55.
In turn, `CCC1=C(C)CN(C(=O)NCCc2ccc(S(=O)(=O)NC(=O)N[C@H]3CC[C@H](C)CC3)cc2)C1=O` [Glimepiride] yielded an Euclidean distance of 0.508.
As to `Cc1nc(NC(=O)N2CCC[C@H]2C(N)=O)sc1-c1ccnc(C(C)(C)C(F)(F)F)c1` [Alpelisib (BYL719)], the Euclidean distance turned out to be 1.09.
Compound `CCCC(=O)[O-].[Na+]` [Sodium butyrate] came in with an Euclidean distance of 0.665.
For the compound `Cc1cc2c(F)c(Oc3ncnn4cc(OC[C@@H](C)OC(=O)[C@H](C)N)c(C)c34)ccc2[nH]1`, the Euclidean distance was 0.818.
In turn, `Cc1ccc([C@@H]2O[C@H](CO)[C@@H](O)[C@H](O)[C@H]2O)cc1Cc1ccc(-c2ccc(F)cc2)s1` [Canagliflozin hemihydrate] had an Euclidean distance of 1.06.
Still for that read-out and setting: the figure for `Cc1nc(-c2ccc(OCC(C)C)c(C#N)c2)sc1C(=O)O` [Febuxostat] is 0.375; for `Oc1ccc(Nc2nc(-c3ccc(Cl)cc3)cs2)cc1` it is 2.49.
The compound `Cc1c(-c2cnccn2)ssc1=S` [Oltipraz] showed an Euclidean distance of 1.11.

For the next test, the system named is OVCAR4. The description is as above. The conditions noted are these: 48 h. The procedure, abridged:
as §1
Consider `S=C(NCc1ccc2c(c1)OCO2)N1CCN(c2ncnc3c2oc2ccccc23)CC1` [Amuvatinib (MP-470)], for which the Euclidean distance is 1.2.
As to `C=C1CC[C@@H]2[C@](C)(CO)[C@H](O)CC[C@@]2(C)[C@H]1C/C=C1\C=COC1=O` [Dehydroandrographolide], the Euclidean distance stood at 1.29.
`C=CCN1CCCC1CNC(=O)c1cc2nn[nH]c2cc1OC` (stereo not drawn) [Alizapride HCl] gave an Euclidean distance of 0.984.
As to `CC[C@H](Nc1ncnc2[nH]cnc12)c1nc2cccc(F)c2c(=O)n1-c1ccccc1` [CAL-101 (Idelalisib. GS-1101)], the Euclidean distance is 1.56.
Turning to `CO/N=C(\C(=O)N[C@@H]1C(=O)N2C(C(=O)O)=C(CSC(=O)c3ccco3)CS[C@H]12)c1csc(N)n1` [Ceftiofur], the Euclidean distance is 1.07.
With `CC[C@H](C)C(=O)O[C@H]1C[C@@H](C)C=C2C=C[C@H](C)[C@H](CC[C@@H]3C[C@@H](O)CC(=O)O3)[C@H]21` [Lovastatin], the Euclidean distance was determined as 0.909.
On to `Nc1c(CC(=O)O)cccc1C(=O)c1ccc(Br)cc1` [Bromfenac Sodium], for which the Euclidean distance turned out to be 1.75.
In the case of `O=c1c(-n2ccnn2)c[nH]n1-c1cc(N2CCOCC2)ncn1` [Molidustat (BAY 85-3934)], the Euclidean distance came to 1.19.
Regarding `O=C(O)c1ccc(CN2CCC(CN[C@@H]3C[C@H]3c3ccccc3)CC2)cc1`, the Euclidean distance turned out to be 1.06.
Same read-out and setting: to `CN(C)Cc1ccc(-c2nc3cccc4c3n2CCNC4=O)cc1` belongs 1.41; to `Cc1c(S(=O)(=O)O)oc2c1C(=O)C(=O)c1c-2ccc2c1CCCC2(C)C` [Tanshinone IIA sulfonate (sodium)], 1.24; to `NC(=S)N/N=C/c1ncccc1N` [Triapine], 3.6.
On to `OCC(O)CN1CCN(c2ccccc2)CC1` (stereo not drawn) [Dropropizine], for which the Euclidean distance was found to be 1.98.
Regarding `CN(C)CCOC(c1ccccc1)c1ccccc1.Cn1c(=O)c2[nH]c(Cl)nc2n(C)c1=O` [Dimenhydrinate], the Euclidean distance turned out to be 0.863.
In the case of `CC(C)(S)[C@@H](N)C(=O)O` [Penicillamine], the Euclidean distance worked out at 1.22.
Compound `CN1CCC(COc2cnc(-c3cccc(Cn4nc(-c5cccc(C#N)c5)ccc4=O)c3)nc2)CC1` showed an Euclidean distance of 1.52.
On to `C[C@@H](O)[C@H]1C(=O)N2C(C(=O)O)=C(SCCNC=N)C[C@H]12` [Imipenem], for which the Euclidean distance came to 0.789.
Turning to `Oc1c2ccccc2c2c3c(cccc13)N=N2`, the Euclidean distance turned out to be 0.655.
`O=C(/C=C/C#Cc1cccc(NS(=O)(=O)c2ccccc2)c1)NO` [Oxamflatin] showed an Euclidean distance of 3.64.
For the compound `CC(C)(CO)c1cc2cc(NC(=O)C3(c4ccc5c(c4)OC(F)(F)O5)CC3)c(F)cc2n1C[C@@H](O)CO`, the Euclidean distance was 2.17.
In turn, `CCOc1nc2cccc(C(=O)O)c2n1Cc1ccc(-c2ccccc2-c2noc(=O)[nH]2)cc1` [Azilsartan] came in with an Euclidean distance of 0.784.
The same measure, in the same setting: to `N#Cc1ccc(C2CCCc3cncn32)cc1` (stereo not drawn) [Fadrozole] belongs 0.866.
Still for that read-out and setting: the figure for `O=c1cc(-c2ccc(O)cc2)oc2cc(O)cc(O)c12` [Apigenin] is 1.32.
Compound `O=C1c2c(O)ccc(O)c2C(=O)c2c(NCCNCCO)ccc(NCCNCCO)c21` [Mitoxantrone HCl] returned an Euclidean distance of 6.27.
Same read-out and setting: the figure for `CCCCOc1ccc(C(=O)CCN2CCCCC2)cc1` [Dyclonine HCl] is 0.828.
Compound `O=C(O)/C=C/c1ccc(O)c(O)c1` [Caffeic Acid] came in with an Euclidean distance of 1.23.
Same read-out and setting: the figure for `Cn1c([N+](=O)[O-])cnc1COC(N)=O` [Ronidazole] is 1.59; for `CC(NCCC(c1ccccc1)c1ccccc1)c1ccccc1` (stereo not drawn) [Fendiline hydrochloride] it is 1.41; for `CCn1c(=O)c2c(nc(/C=C/c3ccc(OC)c(OC)c3)n2C)n(CC)c1=O` [Istradefylline] it is 1.44.
As to `C[C@H](NC(=O)Cc1cc(F)cc(F)c1)C(=O)N[C@H](C(=O)OC(C)(C)C)c1ccccc1`, the Euclidean distance is 1.26.
The compound `CCOC(=O)[C@H](CCc1ccccc1)N[C@@H](C)C(=O)N1C(=O)N(C)C[C@H]1C(=O)O` [Imidapril HCl] came in with an Euclidean distance of 1.05.
Same read-out and setting: to `CCC1=C(C)CN(C(=O)NCCc2ccc(S(=O)(=O)NC(=O)N[C@H]3CC[C@H](C)CC3)cc2)C1=O` [Glimepiride] belongs 0.801.
`Cc1nc(NC(=O)N2CCC[C@H]2C(N)=O)sc1-c1ccnc(C(C)(C)C(F)(F)F)c1` [Alpelisib (BYL719)] gave an Euclidean distance of 2.02.
As to `CCCC(=O)[O-].[Na+]` [Sodium butyrate], the Euclidean distance was 1.51.
The compound `Cc1cc2c(F)c(Oc3ncnn4cc(OC[C@@H](C)OC(=O)[C@H](C)N)c(C)c34)ccc2[nH]1` came in with an Euclidean distance of 1.35.
Compound `Cc1ccc([C@@H]2O[C@H](CO)[C@@H](O)[C@H](O)[C@H]2O)cc1Cc1ccc(-c2ccc(F)cc2)s1` [Canagliflozin hemihydrate] gave an Euclidean distance of 1.37.
As to `Cc1nc(-c2ccc(OCC(C)C)c(C#N)c2)sc1C(=O)O` [Febuxostat], the Euclidean distance came out at 0.978.
In turn, `Oc1ccc(Nc2nc(-c3ccc(Cl)cc3)cs2)cc1` gave an Euclidean distance of 1.41.
As for `Cc1c(-c2cnccn2)ssc1=S` [Oltipraz], the Euclidean distance was found to be 1.3.
